# Source: ChEMBL document CHEMBL3988442, “University of Dundee, Small-Polar-MMV Screening Library” (2021)
# Out of some 69,000 compounds screened, about 1,000 (1.4%) showed an effect of 50% or more. The sample holds strong results, similar compounds and a random draw of the others, so the mix is not that of the screen.
# Test system: Leishmania donovani
# Test: Leishmania intramacrophage assay
# Format: functional, organism-based
# Design: scale not given: in the data most compounds retested in dose-response had high values
structure (smiles),measurement,setting,value
COCCN1CCN(CC(=O)NC2(C#N)CCCC2)CC1,Percent Effect,"30.3 µM, […]",21.7%
Cn1cc(-c2cnc(N3CCOCC3)nc2)cc1C(=O)NCCC#N.O=C(O)C(F)(F)F,Percent Effect,"30.3 µM, […]",12.83%
CN(CC(=O)NC(C)(C)C)Cc1cccc2c1OCCO2,Percent Effect,"30.3 µM, […]",16.54%
CC1CCN(c2ccc(NC(=O)CCn3cccn3)cc2)CC1,Percent Effect,"30.3 µM, […]",16.17%
Cc1cc(C(=O)N2C[C@@H]3[C@@H](C2)OCC(=O)N3CC2CC2)no1,Percent Effect,"30 µM, 30.03 µM",18.33%
Cc1nn(C)cc1-c1cncn1CCN(C)C1CCCC1.Cl,Percent Effect,"30.3 µM, […]",52.65%
CCCn1nc(C)c(-c2cncn2CCN(C)C2CCCC2)c1C.Cl,Percent Effect,"30.3 µM, […]",42.92%
CCn1nc(C)c(-c2cncn2CCN(C)C2CCCC2)c1C.Cl,Percent Effect,"30.3 µM, […]",32.48%
CC(C)C1CN(c2nccc(N)n2)CCC(=O)N1Cc1ccc(F)cc1 (centres undefined),Percent Effect,"30.3 µM, […]",-20.97%
COc1cccc2c1OCC(CNC(=O)Cn1ccnc1C)C2 (centres undefined),Percent Effect,"30.3 µM, […]",4.9%
OC(CNCCn1cccn1)COc1ccc(F)cc1 (centres undefined),Percent Effect,"30.3 µM, […]",20.47%
OC(CNCCn1cccn1)COc1ccc2ccccc2c1 (centres undefined),Percent Effect,"30.3 µM, […]",56.8%
OC(CNCCn1cccn1)COc1ccc(Br)cc1 (centres undefined),Percent Effect,"30.3 µM, […]",25.57%
Cc1nnc2n1CCN(C(=O)C(OC1CCCC1)c1ccccc1)C2 (centres undefined),Percent Effect,"30.3 µM, […]",5.78%
O=C(Nc1ccc(S(=O)(=O)Nc2c(F)cccc2F)cc1)N1CCCC1,Percent Effect,"30.3 µM, […]",12.59%
CC(=O)NCC(=O)N1CCOC2(CCCN(c3cccnc3)C2)C1.O=C(O)C(F)(F)F (centres undefined),Percent Effect,"30 µM, 30.03 µM",4.273%
CC(=O)N1CCCCC1c1ncnn1-c1ccc2nc(C)sc2c1 (centres undefined),Percent Effect,"30.3 µM, […]",29.12%
Cc1nc2ccc(-n3ncnc3[C@@H]3CCCN3S(C)(=O)=O)cc2s1,Percent Effect,"30.3 µM, […]",99.47%
CS(=O)(=O)N1CCC[C@H]1c1ncnn1-c1ccc2c(c1)OCO2,Percent Effect,"30.3 µM, […]",-61.62%
COc1ccc(OCCc2nnc(NC(C)=O)s2)cc1,Percent Effect,"30.3 µM, […]",-16.84%
O=C(NC1CCS(=O)(=O)C1)c1ccc(SCc2cscn2)cc1 (centres undefined),Percent Effect,"30.3 µM, […]",10.79%
CCNC(=O)[C@@H]1CCCN1C1(C(=O)NC)CCCCC1.Cl,Percent Effect,"30.3 µM, […]",-2.22%
O=C(c1cc(Cl)c[nH]1)N1CCCC(c2cc(C(F)(F)F)[nH]n2)C1 (centres undefined),Percent Effect,30 µM,52.35%
O=C(c1ccc[nH]1)N1CCCC(c2cc(C(F)(F)F)[nH]n2)C1 (centres undefined),Percent Effect,"30 µM, 30.03 µM",44.22%
O=C(c1cc[nH]n1)N1CCCC(c2cc(C(F)(F)F)[nH]n2)C1 (centres undefined),Percent Effect,30 µM,-11.08%
N#Cc1c(CN2CCCCC2Cn2cncn2)cn2ccccc12 (centres undefined),Percent Effect,"30.3 µM, […]",-0.3662%
Cc1[nH]c2ccc(Cl)cc2c1CCNc1ncnc2c1CCNC2,Percent Effect,"30.3 µM, […]",54.3%
CNC(=O)[C@@]12CCO[C@@H]1CCN(S(=O)(=O)c1cccnc1)C2.O=C(O)C(F)(F)F,Percent Effect,"30 µM, 30.03 µM",-13.7%
COc1ccc(CC(=O)N2CCC(c3n[nH]c(C4CC4)n3)CC2)cc1,Percent Effect,"30.3 µM, […]",20.62%
